Each structure is given as a SMILES string. Results filed as inconclusive are left out. Activity calls are given as the source filed them. Calls follow the shape of the dose curve; as a rule, active = well fitted inhibition curve with a large enough effect; inconclusive = small, poorly fitted or top-dose-only effect; inactive = flat fitted curve, though single readings scatter.
% is scaled to controls: 0 for no effect and ±100 for the full control effect.

Calcium and integrin-binding protein 1 (Homo sapiens), sequence (Q99828 whole entry, looked up): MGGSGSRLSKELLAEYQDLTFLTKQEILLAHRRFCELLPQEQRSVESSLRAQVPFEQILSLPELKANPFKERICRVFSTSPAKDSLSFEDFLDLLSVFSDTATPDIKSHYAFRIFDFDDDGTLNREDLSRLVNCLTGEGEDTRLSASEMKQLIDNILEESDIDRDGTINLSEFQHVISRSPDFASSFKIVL

The experiment concerns the target Calcium and integrin-binding protein 1 (Homo sapiens) (UniProt Q99828). Briefly: Primary qHTS for Identification of Calcium Integrin Binding Protein 1 (CIB1) Competitor (AID 1508620). Also: top concentration of the series differs between compounds. The following applies: CIB1-GST / FITC-alphaIIb peptide fluorescence polarization; series mostly up to 114 µM; activity change, negative = inhibition: at the top concentration. The method, boiled down: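 Fluorescence polarization competition: GST-tagged CIB1 (1 uM final) preincubated with compound 15 min at room temperature, then FITC-labelled alphaIIb peptide (100 nM final) added. After 15 min at room temperature, polarization read at Ex 480/Em 540.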
For orientation: In qHTS, concentration-response curves come from the screen itself.
`O=S(=O)(Nc1nccs1)c1ccc(NCc2cccc(Cl)c2Cl)cc1`: the “activity change, negative = inhibition” value is 1.83% (inactive).

Take `N#CN1CCC(NS(=O)(=O)c2ccc(C(F)(F)F)cc2)CC1`: the “activity change, negative = inhibition” value was 4.43% (inactive).

In the case of `Cc1ccc(OCCn2c(CCNC(=O)c3cc(N)ccc3N)nc3ccccc32)cc1`, the “activity change, negative = inhibition” value was 2.35% (inactive).

As for `Cc1ccc(CNc2ccc(N3CCNCC3)cc2)cc1`, the “activity change, negative = inhibition” value was -8.02% (inactive).

On to `O=C1Nc2ccccc2/C1=C\c1cc(F)c(O)c(F)c1`, for which the “activity change, negative = inhibition” value is -4.14% (inactive).

As for `Cc1ccc(OCCn2c(CCNC(=O)c3ccc(C(C)(C)C)cc3)nc3ccccc32)cc1`, the “activity change, negative = inhibition” value was 5.14% (inactive).

In the case of `COc1ccccc1-c1no[n+]([O-])c1C#N`, the “activity change, negative = inhibition” value was -0.268% (inactive).

Regarding `Oc1ccc(CNCc2ccccc2F)c2cccnc12`, the “activity change, negative = inhibition” value was -1.64% (inactive).

Regarding `O=C(Nc1cc(Cc2ccccc2)ccn1)c1ccc(-c2cccc([N+](=O)[O-])c2)o1`, the “activity change, negative = inhibition” value is -0.493% (inactive).

For the molecule `COc1ccc(CNc2ccc(S(=O)(=O)Nc3nccs3)cc2)c(O)c1`, the “activity change, negative = inhibition” value is -12.5% (inactive).

Turning to `COc1cc(NC(=O)c2cnn3c(C)cc(C)nc23)cc(OC)c1OC`, the “activity change, negative = inhibition” value is 1.68% (inactive).

For the molecule `Cc1ccc(C)c(OCCn2c(CCNC(=O)C3CCCCC3)nc3ccccc32)c1`, the Potency result is “inactive”.

On to `O=C(NCCc1nc2ccccc2n1CCOc1ccccc1[N+](=O)[O-])C1CCCCC1`, for which the “activity change, negative = inhibition” value is -1.21% (inactive).

In the case of `O=S(=O)(c1cccc(Br)c1)N1CCN(S(=O)(=O)c2ccc3c(c2)OCCO3)CC1`, the “activity change, negative = inhibition” value was 0.419% (inactive).

Take `COc1cc(OC)c(C(CC(=O)N2CC(C)CC(C)C2)c2ccc3c(c2)OCO3)c(OCC#N)c1` (centres undefined): the “activity change, negative = inhibition” value is 3.82% [at 228 µM] (inactive).

Turning to `Brc1ccc(-c2csc(N3CCC(c4nn[nH]n4)CC3)n2)cc1`, the “activity change, negative = inhibition” value is -17.9% (inactive).

For `c1nc(NCC2CCCO2)c2ccc(-c3ccc4c(c3)OCO4)cc2n1` (centres undefined), the “activity change, negative = inhibition” value was -7.79% (inactive).

Consider `COc1ccc(C2Nc3ccccc3C(=O)N2Cc2ccco2)cc1COc1ccccc1C` (centres undefined), for which the “activity change, negative = inhibition” value was -4.54% (inactive).

As for `Cc1cc(C)c(C)c(S(=O)(=O)N2CCN(S(=O)(=O)c3ccc4c(c3)OCCO4)CC2)c1C`, the “activity change, negative = inhibition” value was -2.41% (inactive).

For `Cc1ccccc1-c1nnc(NC(=O)Nc2ccc3ccccc3c2)s1`, the “activity change, negative = inhibition” value is 8.35% (inactive).

`CC(=O)Nc1sc2c(c1-c1nc3ccccc3s1)CN(C1COC1)C2`: the “activity change, negative = inhibition” value is -15.4% (inactive).

As for `COc1cc(-c2ccc3ncnc(N(C)Cc4csc(C)n4)c3c2)cc(OC)c1OC`, the “activity change, negative = inhibition” value is 6.38% (inactive).

In the case of `O=C(/C=C/c1ccc(OC(F)(F)F)cc1)Nc1cccc([S+](=O)([O-])Nc2ccccc2F)c1`, the “activity change, negative = inhibition” value is 7.8% (inactive).

Consider `Cc1ccc(NCc2ccc(O)c3ncccc23)c(F)c1`, for which the “activity change, negative = inhibition” value was 7.59% (inactive).

`Cc1cc(C)n2ncc(C(=O)NC(C)C)c2n1`: the “activity change, negative = inhibition” value was -0.15% (inactive).

As to `Nc1ccc(-c2ccc(NC(=O)c3cccs3)cn2)cc1`, the “activity change, negative = inhibition” value is 1.3% (inactive).

As to `COc1cccc(C(=O)NC2CCN(C#N)CC2)c1`, the “activity change, negative = inhibition” value was 0.127% (inactive).

Turning to `O=C1c2ccccc2C(=O)N1c1ccc2ncccc2c1`, the “activity change, negative = inhibition” value was -0.611% (inactive).

For the molecule `N[C@@H](Cc1ccccc1)C(=O)Nc1ccc(Cl)cc1C(=O)c1ccc[nH]1`, the “activity change, negative = inhibition” value was -1.83% (inactive).

As to `Cc1ccc(-c2ccc(=O)n(CC(=O)NCCC3CC3)n2)cc1`, the “activity change, negative = inhibition” value is 3.65% (inactive).

For `O=C(Nc1nnc(-c2ccncc2)s1)Nc1ccc(Cl)cc1F`, the “activity change, negative = inhibition” value is 4.95% (inactive).

On to `NC(=O)C[C@H](N)C(=O)Nc1ccc(Cl)cc1C(=O)c1ccc[nH]1`, for which the “activity change, negative = inhibition” value is -4.86% (inactive).

For `Cc1cc(N2C(=O)c3ccccc3C2=O)no1`, the “activity change, negative = inhibition” value was -7.01% (inactive).

As for `Cn1c2cc(S(C)(=O)=O)sc2c2cnn(Cc3ccccc3F)c(=O)c21`, the “activity change, negative = inhibition” value was 3.17% (inactive).

As to `O=C(NCc1ccccc1)C1CCN(c2nc(-c3ccc(Br)cc3)cs2)CC1`, the “activity change, negative = inhibition” value is -13.4% (inactive).

In the case of `N#Cc1c(-c2ccc(Br)cc2)no[n+]1[O-]`, the “activity change, negative = inhibition” value is -6.07% (inactive).

As for `Cc1cc2c(s1)c1cnn(Cc3ccc(F)cc3)c(=O)c1n2C`, the “activity change, negative = inhibition” value is 5.77% (inactive).

For `Cc1nnc(-c2cnn(C)c2N)n1CCCc1ccccc1`, the “activity change, negative = inhibition” value is 1.86% (inactive).

On to `Cc1cc(NS(=O)(=O)c2ccc3c(c2)CCC(=O)N3)ccc1F`, for which the “activity change, negative = inhibition” value was 1.56% (inactive).

These data come from PubChem BioAssay (NCATS).
